TEAD-YAP block – TEAD-YAP interaction inhibition, primary screen, TEAD-YAP interaction inhibitor project, luminescence, HEK-TIYL cells | TEAD-Gal4/YAP UAS-luciferase luminescence | inhibition, % at 9.12 µM | 640,000 tested, 1.4% active | AID 1259422, 2018; in the data active = inhibition above about 32%;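 also: 0% = median of test compound wells and 100% = reference inhibitor wells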
FBW7 activator – FBW7 E3 ligase activators, primary screen, biochemical, AlphaScreen, human. AID 1259310, 2017. AlphaScreen FBW7–phospho-cyclin E peptide binding, activator screen. normalized activity (activation), % at 26.1 µM. 650,000 tested, 0.13% active; in the data active = normalized activity above about 1.9%;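 also: purified mutant Fbw7 with reduced substrate affinity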
GPR151 activ – activators of human GPR151, primary screen, cell-based, PathHunter beta-arrestin, luminescence. G-protein coupled receptor 151 (Homo sapiens), Q8TDV0. PathHunter beta-arrestin GPR151 cells. activation, % at 11.2 µM. 650,000 tested, 1% active. AID 1508602, 2020; in the data active = activation above about 4.9%;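 also: 0% = median of compound wells and 100% = cells with positive control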
Target sequence (Q8TDV0 whole entry, looked up): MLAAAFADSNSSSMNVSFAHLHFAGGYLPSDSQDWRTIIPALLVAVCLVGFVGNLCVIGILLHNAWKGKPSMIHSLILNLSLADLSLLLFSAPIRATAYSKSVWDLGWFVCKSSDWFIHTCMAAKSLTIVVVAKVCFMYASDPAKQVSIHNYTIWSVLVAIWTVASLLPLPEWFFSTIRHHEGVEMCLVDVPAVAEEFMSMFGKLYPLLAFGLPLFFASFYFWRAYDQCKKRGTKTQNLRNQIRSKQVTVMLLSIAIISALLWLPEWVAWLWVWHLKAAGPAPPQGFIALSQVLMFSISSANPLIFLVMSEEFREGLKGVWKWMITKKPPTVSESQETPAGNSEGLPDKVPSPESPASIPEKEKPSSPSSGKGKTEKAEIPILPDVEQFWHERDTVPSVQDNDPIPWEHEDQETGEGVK
MITF primary – MITF inhibitors, primary screen, biochemical, AlphaScreen, human; AlphaScreen MITF homodimerization, bead proximity signal; inhibition, % at 2.6 µM; 650,000 tested, 0.91% active; AID 1259374, 2018; in the data active = inhibition above about 50%;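 also: 0% = vehicle wells with protein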
* hit, by the source's call. Sampled rows, rich in hits. Any-hit rate of the full collection: about 3.5%.

SMILES | TEAD-YAP block | FBW7 activator | GPR151 activ | MITF primary
COc1ccc(Cl)c2c1[nH]c1nc(SCC(=O)N(C(C)C)C(C)C)nnc12 | -5 | 0 | 1 | 13
Cc1cc(Cl)n(-c2ccc([N+](=O)[O-])cc2)n1 | 7 | 0 | -1 | 4
O=C(CCC(=O)Nc1ccccc1Br)N/N=C/c1cc([N+](=O)[O-])ccc1O | 22 | 0 | 1 | 14
CCCN1CCC(N2CCN(S(=O)(=O)c3ccc(C)cc3)CC2)CC1 | 1 | 0 | 0 | 36
O=C(COc1ccccc1[N+](=O)[O-])NC(=S)Nc1ccccc1N1CCOCC1 | -7 | 0 | -1 | 3
CC(=O)NC1=NN(C(C)=O)C(C)(c2cccc(OC(=O)c3ccccc3)c2)S1 (stereo not drawn) | 61* | 0 | 0 | 22
O=C(/C=C/Nc1ccc(Br)cc1Cl)c1ccco1 | 94* | 0 | -4 | 11
COc1ccc2c(c1)O[C@@H]1COc3cc(OC)c(OC)cc3[C@@H]1C2=O | 32* | 0 | 0 | 33
Nc1ccc(C(=O)Nc2ccc3nc(-c4ccccc4)[nH]c3c2)cc1 | -37 | 0 | 3 | -15
Cc1ccc(S(=O)(=O)N2CCCCC2CC(=O)Nc2nccs2)cc1 (stereo not drawn) | 4 | 0 | 4 | -7
CN1CC(=O)N(CC(=O)N2CCc3ccccc3C2)C1=O | 18 | 0 | 0 | 3
Cc1[nH]ncc1-c1ccc2nc(NC(=O)C3COc4ccc(F)cc4C3)sc2c1 (stereo not drawn) | 57* | 1 | 0 | 36
CCCn1c(SCC(=O)Nc2c(C)cc(C)cc2C)n[nH]c1=O | 5 | 0 | -1 | 6
CCOC(=O)CSC1=C(C#N)C(c2ccc(F)cc2)CC(=O)N1 (stereo not drawn) | 42* | 0 | -2 | 15
CCOC(=O)C1CCN(C/C=C/c2ccccc2OC)CC1 | 3 | 0 | 0 | 33
COc1ccc(N2C(=O)c3ccccc3NC2c2ccc(C)cc2)cc1 (stereo not drawn) | -13 | 0 | 0 | -1
COCc1cc(CN2CCCCC2)c(O)c2ncccc12 | 76* | -1 | 1 | 98*
COc1cccc(N2CCN(C(=O)c3[nH]c(C)c(C(C)=O)c3C)CC2)c1 | 40* | 0 | 2 | 2
COc1ccc(CC(=O)Nc2ccc(Cl)cc2C(=O)O)cc1 | 1 | 0 | -2 | 3
N=c1oc2c(Cl)cc(Cl)cc2cc1C(=O)Nc1nccs1 | 8 | 0 | -1 | 7
CC(C(=O)NCc1ccccc1F)n1ncn2cccc2c1=O (stereo not drawn) | -7 | 0 | -1 | 10
CC1=C(C(=O)OCCOc2ccccc2)C(c2ccccc2[N+](=O)[O-])C2=C(CCCC2=O)N1 (stereo not drawn) | 35* | 0 | -1 | 1
Clc1ccccc1CN1CCN(c2ncccn2)CC1 | -4 | 0 | 0 | 21
CC(=O)Nc1cccc(-c2cnc3c(N4CCN(C)CC4)nccn23)c1 | -68 | -1 | 1 | 13
c1ccc(CCNc2nccn3c(-c4ccoc4)cnc23)nc1 | 31 | 0 | -3 | -23
SMILES | TEAD-YAP block | FBW7 activator | GPR151 activ | MITF primary
O=[N+]([O-])c1ccc(NC(=S)NC2CCN(Cc3ccccc3)CC2)cc1 | 34* | 0 | -1 | 0
Cc1ccc(C)c(NC(=O)C2(C)CC3c4ccccc4C2c2ccccc23)c1 (stereo not drawn) | 4 | 0 | 1 | 11
C(=N\n1cnnc1)/c1ccc2c(c1)OCO2 | -1 | 0 | -1 | -1
NC(=O)NC1(C(F)(F)F)Oc2ccccc2O1 | -10 | 0 | 0 | 16
O=C1[C@@H]2CCCN2C(=O)[C@H]2CN(Cc3ccccc3Cl)CCN12 | 37* | 0 | 1 | 6
COc1ccc(Nc2nc(-c3sc(C)nc3C)cs2)cc1 | 42* | 0 | -1 | 15
NC(=O)c1ccc(N2CCN(S(=O)(=O)c3ccccc3)CC2)c([N+](=O)[O-])c1 | 34* | 0 | 5 | 3
COc1ccc(Nc2nc(NCc3ccccc3)c3ccccc3n2)cc1 | 44* | 0 | 0 | 3
Cc1cnc(Nc2ccc(N3CCOCC3)cc2)nc1Nc1ccc(N2CCOCC2)cc1 | 42* | 0 | 5 | 9
COc1cccc(C2C(C(=O)Nc3ccc(C)cn3)=C(C)NC3=C2C(=O)CCC3)c1OC (stereo not drawn) | 10 | 0 | 1 | 2
COC(=O)c1ccc(Nc2nc(NCc3ccco3)c3ccccc3n2)cc1 | 75* | 0 | -6 | -12
O=C(O)c1ccc([N+](=O)[O-])cc1N1C(=O)c2ccccc2C1=O | -21 | 0 | 0 | 1
O=C(NCC1CCCO1)c1ccc2c(c1)ncn2-c1ccc(F)cc1F (stereo not drawn) | 0 | 0 | 1 | 6
O=C(c1cc2ccccc2o1)c1coc2ccc(O)cc12 | 65* | 0 | -8 | -7
CCN(CC)c1ccc(/C=N/NC(=O)c2nonc2N)cc1 | 46* | 0 | -4 | -19
CCCCCCNC(=O)Cc1c(C)nc2c(-c3ccccc3)c(C)nn2c1C | -12 | 0 | -1 | -24
NC(=O)c1ccc(-c2nc(NCc3nc4ccccc4[nH]3)c3ncn(-c4ccsc4)c3n2)cc1 | 83* | 0 | 1 | 18
COc1cccc(C(=O)Nn2c(-c3ccc(C(C)(C)C)cc3)nc3ccccc3c2=O)c1 | 42* | 0 | 1 | 7
O=c1c(-c2cnn(-c3ccccc3)c2)coc2cc(O)ccc12 | 33* | 0 | -2 | -22
O=C(CN1CCCc2ccccc21)N/N=C/c1ccco1 | 68* | 0 | -2 | -8
CSc1nc2c(c(=O)[nH]c(=O)n2C)n1CCSc1nc2ccccc2s1 | 37* | 1 | 0 | 5
O=c1cc(-c2ccc3c(c2)OCCO3)oc2ccc([N+](=O)[O-])cc12 | -9 | 0 | -1 | 10
Fc1ccc(N2CCN(Cc3cccnc3)CC2)cc1 | 11 | 0 | 1 | 37
CC(C(=O)N/N=C/c1ccccc1O)n1nnc2ccccc21 (stereo not drawn) | 3 | 0 | -1 | 29
NC(=O)C1CCN(C(=O)Nc2ccc(C(F)(F)F)cc2)CC1 | -12 | 0 | -1 | 5
CCCCC1(CC(=O)Nc2ccc(CC)cc2)C(=O)N(c2ccccc2)N(c2ccccc2)C1=O | 10 | 0 | 1 | 0
COc1ccc2c(c1)C(=O)NC2CC(=O)NC1(c2ccccc2OC)CCCC1 (stereo not drawn) | 49* | 0 | 1 | 9
CCc1ccc2oc(-c3ccccc3)cc(=NCC(=O)O)c2c1 | 32* | 0 | -3 | 14
Cc1cc(C)cc(NC(=O)CC(C)S(=O)(=O)c2cc3c(cc2C)NC(=O)CO3)c1 (stereo not drawn) | 8 | 0 | 1 | 11

Compound activity from PubChem BioAssay.
